Measurements published in PubChem BioAssay AID1159580 (chemical genetic matrix, 2015).
“And” between values parts separate entries of the source, which are not always exact repeats. Identical values can stand only once. The whole screen tested about 5,500 compounds, of which about 2,000 (36%) were called active. Another 18% or so got no clear call; they are omitted. Rule as the data show it: active = normalized growth mostly below about 0.91 (no sharp cut-off); inconclusive = no clear call, values can overlap the other calls; inactive = mostly above about 0.92. The list shows a part of the results.

Assay: chemical genetic growth profiling, strain panel (AID 1159580);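 also: tested at 20 µM; growth read once vehicle control cultures reached saturation at 30 °C; 1 = growth at the plate median or of vehicle wells; lower values mean less growth of the strain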
Conditions: S. cerevisiae deletion strains, growth OD

Measured: normalized growth

CC[C@@H](C(=O)C(C)[C@@H](O)[C@H](C)CCc1ccc(C)c(O)c1C(=O)O)C1OC(CC)(C2CC[C@](O)(CC)[C@H](C)O2)C[C@@H]1C (stereo partly drawn)
inactive: locus YAL013W, strain DEP1, active compounds read low 1.05 | locus YAL021C, strain ccr4, active compounds read low 1.03 | locus YAL026C, strain drs2, active compounds read low 0.949 | locus YAL030W, strain snc1, active compounds read low 1.06 | locus YBL061C, strain skt5, active compounds read low 1.06 | locus YBR009C, strain hhf1, active compounds read low 1.01 | locus YBR023C, strain chs3, active compounds read low 1.06 | locus YBR229C, strain ROT2, active compounds read low 1.04 | locus YBR231C, strain swc5, active compounds read low 1.07 | locus YBR279W, strain paf1, active compounds read low 1.06 | locus YCL011C, strain gbp2, active compounds read low 1.06 | locus YCL016C, strain dcc1, active compounds read low 1.05 | locus YCL029C, strain bik1, active compounds read low 1.02 | locus YCL061C, strain MRC1, active compounds read low 1.04 | locus YCR088W, strain abp1, active compounds read low 1.07 | locus YDL005C, strain med2, active compounds read low 1.08 | locus YDL035C, strain GPR1, active compounds read low 0.978 | locus YDL040C, strain nat1, active compounds read low 1.06 | locus YDL074C, strain BRE1, active compounds read low 0.938 | locus YDL101C, strain DUN1, active compounds read low 1.03 | locus YDL134C, strain PPH21, active compounds read low 1.02 | locus YDL185W, strain tfp1, active compounds read low 0.993 | locus YDL192W, strain arf1, active compounds read low 1.01 | locus YDR001C, strain nth1, active compounds read low 1.07 | locus YDR069C, strain doa4, active compounds read low 1.02 | locus YDR101C, strain arx1, active compounds read low 1.04 | locus YDR150W, strain NUM1, active compounds read low 1.05 | locus YDR159W, strain sac3, active compounds read low 0.996 | locus YDR162C, strain NBP2, active compounds read low 1.01 | locus YDR195W, strain ref2 1.05 | locus YDR297W, strain sur2, active compounds read low 1.05 | locus YDR318W, strain mcm21, active compounds read low 1.01 | locus YDR334W, strain swr1, active compounds read low 1.08 | locus YDR335W, strain msn5, active compounds read low 1.08 | locus YDR388W, active compounds read low 1.02 | locus YDR502C, strain sam2, active compounds read low 1 | locus YEL003W, strain gim4, active compounds read low 1.04 | locus YEL037C, strain rad23, active compounds read low 1.07 | locus YEL061C, strain CIN8 (second series), active compounds read low 1.08 | locus YEL061C, strain CIN8, active compounds read low 1.02 | locus YER015W, strain faa2, active compounds read low 1.06 | locus YER016W, strain bim1, active compounds read low 1.05 | locus YER110C, active compounds read low 1.02 | locus YER111C, strain swi4, active compounds read low 1.07 | locus YER155C, strain BEM2 (second series), active compounds read low 1.04 | locus YER167W, strain BCK2, active compounds read low 1.02 | locus YFR010W, strain ubp6, active compounds read low 1.06 | locus YGL078C, strain dbp3, active compounds read low 0.998 | locus YGL086W, strain mad1, active compounds read low 1.05 | locus YGL167C, strain pmr1, active compounds read low 1.07 | locus YGL173C, strain kem1, active compounds read low 1.04 | locus YGL240W, strain doc1, active compounds read low 1.03 | locus YGL248W, strain PDE1, active compounds read low 1.02 | locus YGL253W, strain hxk2, active compounds read low 1.06 | locus YGR135W, strain pre9, active compounds read low 0.981 | locus YGR252W, strain gcn5, active compounds read low 0.967 | locus YHR013C, strain ard1, active compounds read low 1.1 | locus YHR027C, strain rpn1, active compounds read low 1.07 | locus YHR030C, strain SLT2, active compounds read low 1.03 and 0.969 | locus YHR079C, strain IRE1 (second series), active compounds read low 1.02 | locus YHR079C, strain IRE1, active compounds read low 0.944 | locus YHR094C, strain hxt1, active compounds read low 1.03 | locus YHR129C, strain ARP1, active compounds read low 1.04 | locus YHR142W, strain chs7, active compounds read low 1.08 | locus YHR200W, strain rpn10, active compounds read low 1.02 | locus YIL066C, strain RNR3, active compounds read low 1.02 | locus YIL073C, strain SPO22, active compounds read low 0.988 | locus YIL125W, strain kgd1, active compounds read low 1 | locus YIR030C, strain dcg1, active compounds read low 1.03 | locus YJL092W, strain hpr5, active compounds read low 1.06 | locus YJL095W, strain BCK1 (second series), active compounds read low 1.06 | locus YJL095W, strain BCK1, active compounds read low 1.02 and 0.976 | locus YJL115W, strain asf1, active compounds read low 1.06 | locus YJL129C, strain trk1, active compounds read low 0.976 | locus YJL134W, strain LCB3, active compounds read low 1.04 | locus YJL154C, strain vps35, active compounds read low 1.06 | locus YJL164C, strain tpk1, active compounds read low 1.03 | locus YJL166W, strain qcr8, active compounds read low 1.06 | locus YJL168C, strain set2, active compounds read low 1.04 | locus YJL187C, strain SWE1 (second series), active compounds read low 1.03 | locus YJL187C, strain SWE1, active compounds read low 1.06
active: locus YBR021W, strain FUR4, active compounds read low 1.16 [resistant] | locus YBR171W, strain sec66, active compounds read low 1.12 [resistant] | locus YCL069W, strain vba3, active compounds read low 1.08 [resistant] | locus YDR137W, strain rgp1, active compounds read low 1.24 [resistant] | locus YDR392W, strain spt3, active compounds read low 0.732 | locus YER155C, strain BEM2, active compounds read low 1.13 [resistant] | locus YGL227W, strain vid30, active compounds read low 1.09 [resistant]
